In PubChem BioAssay:

Assay: inhibitors of Sendai virus-induced IRF3 signaling, primary screen, TLR/RLR signaling modifier project, cell-based, Sendai virus stimulus, luciferase, 10K MLSCN set (AID 602276;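 active = inhibition at or above 50% at 10 µM; inactive = inhibition below 50%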;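 note: firefly luciferase from ISG56 promoter only with Renilla not read in this screen; 0% = Sendai virus plus DMSO and 100% = medium plus DMSO without virus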)
Conditions: HEK293 RL24 IRF3 luciferase reporter, at 10 µM, hits give high values

inhibition, inactive:
N#Cc1c(/N=C/c2ccco2)sc2c1CCC2 -16.4%
Cc1cccc(C)c1OCc1nnc2c3cnn(C)c3ncn12 -9.31%
Cc1cc2ncn(C(=O)N3CCOCC3)c2cc1C 4.38%
COCCCn1c2nc3ccccc3nc2c2c(=O)n(-c3ccccc3OC)cnc21 -1.7%
Cc1nc2ccc(NC(=O)N3CCSCC3)cc2s1 -33.4%
CCn1c(SCC(=O)NCc2ccco2)nc2c(c1=O)SC(C)C2 (stereo not given) 4.07%
COc1nc(OC)nc(N2CCC(NC(=O)C(Cc3ccc(C(C)C)cc3)NC(C)=O)CC2)n1 (stereo not given) 12.2%
Cc1nc2ccccn2c1C(=O)NCCCN1CCOCC1 4.89%
CN1C(=O)CC(C(=O)Nc2ccc(F)cc2)SC1=Nc1ccc2c(c1)OCO2 (stereo not given) 16.1%
Clc1ccc(Cl)c(-c2nn3c(COc4ccccc4)nnc3s2)c1 23.3%
c1ccc(-n2nnnc2OCCOc2nnnn2-c2ccccc2)cc1 14.3%
c1ccc(CNc2ccc3c(c2)ncn3C2CCCCC2)nc1 -10.6%
Cn1c(Cc2csc(N)n2)nnc1SCC(=O)NCc1ccccc1 -2.1%
CC(=O)c1cc2c(=O)c3cc(C)ccc3oc2nc1C -28.2%
O=C(Nc1cccnc1N1CCOCC1)c1ccco1 10.9%
Cc1ccc(NC(=O)Cn2cccc2)cc1Cl 8.59%
Cc1cc(NC(=O)Cn2cnc3c(cnn3C(C)(C)C)c2=O)no1 -18.6%
CCCn1c2c(c(O)c(C(=O)NC)c1=O)CCCC2 26.6%
CCOC(=O)c1ccc(NC(=O)CC2SC(=NC)N(C)C2=O)cc1 (stereo not given) 13.7%
CCCn1c2ccccc2c2nnc(SCC(=O)Nc3ncccn3)nc21 12.2%
c1ccc(-c2cc(-c3nc(-c4ccccn4)no3)c3ccccc3n2)cc1 0.406%
O=C(O)C1CCCN1C(=O)Nc1ccc(F)cc1 (stereo not given) 8.17%
COc1ccc(Nc2nc(OC)nc(N3CCN(c4ccc(OC)cc4)CC3)n2)cc1 14%
CCCC1CC(C)(C(=O)Cn2[nH]c(=O)ccc2=O)OC1=O (stereo not given) 22.7%
CCOC(=O)N1CCN(C(=O)c2ccc3nc4cc(Cl)ccc4c(=O)n3c2)CC1 6.58%
CCCCCOC(=O)CSc1nnc(-c2cc(OC)c(OC)c(OC)c2)o1 3.74%
Cc1cc(=O)n(CC(C)C)c(O)c1C#N 13%
Oc1ccccc1C1=Nc2nc3ccccc3n2C(c2ccccc2)C1 (stereo not given) -38.4%
O=S(=O)(c1ccc2c(c1)OCCO2)N(Cc1ccc(F)cc1)Cc1nnc(-c2cccs2)o1 13.3%
CCCNC(=O)c1c(N)n(-c2cc(OC)cc(OC)c2)c2nc3ccccc3nc12 8.54%
COc1ccc2cc(C#N)c(NC(C)C)nc2c1 8%
Cc1c(NC(=O)CN2c3cccc4cccc(c34)S2(=O)=O)c(=O)n(-c2ccccc2)n1C 8.89%
COc1ccc(C2CC(=O)c3c(C)nc(N4CCN(c5ccccc5)CC4)nc3C2)cc1 (stereo not given) 8.81%
COc1cc(CC(=O)NCc2ccc3c(c2)OCO3)cc(OC)c1OC 6.85%
O=C(CCCC(=O)N(CC(=O)NC1CCCCC1)Cc1ccc2c(c1)OCO2)Nc1ccccn1 15.4%
CCCOc1ccc(/C(O)=C2/C(=O)C(=O)N(CCCOC)C2c2ccncc2)cc1 (stereo not given) 13.1%
Cc1cc(NC(=O)CCC(=O)N(CCc2ccccc2)C(C(=O)NC2CCCC2)c2ccco2)no1 (stereo not given) 4.62%
CCC(=O)OC1(C#CCOc2ccc(OC)cc2)CCN(C)CC1 17.8%
CCCS(=O)(=O)N1CCC(C(=O)N2CCCC2)CC1 18.9%
O=C(CS(=O)(=O)Cc1ccccc1)N1CCc2ccccc2C1 -17.6%

Assay: inhibitors of poly I:C-induced TLR3 signaling, primary screen, cell-based, poly I:C stimulus, luciferase, 10K MLSCN set (AID 602277)
Conditions: HEK293-TLR3 RL24 IRF3 luciferase reporter, at 10 µM, hits give high values

inhibition, inactive:
N#Cc1c(/N=C/c2ccco2)sc2c1CCC2 -42.7%
Cc1cccc(C)c1OCc1nnc2c3cnn(C)c3ncn12 -26.9%
Cc1cc2ncn(C(=O)N3CCOCC3)c2cc1C 3.06%
COCCCn1c2nc3ccccc3nc2c2c(=O)n(-c3ccccc3OC)cnc21 -9.3%
Cc1nc2ccc(NC(=O)N3CCSCC3)cc2s1 -42.8%
CCn1c(SCC(=O)NCc2ccco2)nc2c(c1=O)SC(C)C2 (stereo not given) 9.1%
COc1nc(OC)nc(N2CCC(NC(=O)C(Cc3ccc(C(C)C)cc3)NC(C)=O)CC2)n1 (stereo not given) 11.8%
Cc1nc2ccccn2c1C(=O)NCCCN1CCOCC1 12.3%
CN1C(=O)CC(C(=O)Nc2ccc(F)cc2)SC1=Nc1ccc2c(c1)OCO2 (stereo not given) 4.96%
Clc1ccc(Cl)c(-c2nn3c(COc4ccccc4)nnc3s2)c1 23.2%
c1ccc(-n2nnnc2OCCOc2nnnn2-c2ccccc2)cc1 23.8%
c1ccc(CNc2ccc3c(c2)ncn3C2CCCCC2)nc1 -24.3%
Cn1c(Cc2csc(N)n2)nnc1SCC(=O)NCc1ccccc1 13.3%
CC(=O)c1cc2c(=O)c3cc(C)ccc3oc2nc1C -91.3%
O=C(Nc1cccnc1N1CCOCC1)c1ccco1 10.7%
Cc1ccc(NC(=O)Cn2cccc2)cc1Cl -12.8%
Cc1cc(NC(=O)Cn2cnc3c(cnn3C(C)(C)C)c2=O)no1 -0.822%
CCCn1c2c(c(O)c(C(=O)NC)c1=O)CCCC2 25.6%
CCOC(=O)c1ccc(NC(=O)CC2SC(=NC)N(C)C2=O)cc1 (stereo not given) 17.7%
CCCn1c2ccccc2c2nnc(SCC(=O)Nc3ncccn3)nc21 21.2%
c1ccc(-c2cc(-c3nc(-c4ccccn4)no3)c3ccccc3n2)cc1 -37.7%
O=C(O)C1CCCN1C(=O)Nc1ccc(F)cc1 (stereo not given) 10.2%
COc1ccc(Nc2nc(OC)nc(N3CCN(c4ccc(OC)cc4)CC3)n2)cc1 -11.1%
CCCC1CC(C)(C(=O)Cn2[nH]c(=O)ccc2=O)OC1=O (stereo not given) 25.6%
CCOC(=O)N1CCN(C(=O)c2ccc3nc4cc(Cl)ccc4c(=O)n3c2)CC1 6.7%
CCCCCOC(=O)CSc1nnc(-c2cc(OC)c(OC)c(OC)c2)o1 10.4%
Cc1cc(=O)n(CC(C)C)c(O)c1C#N -7.21%
Oc1ccccc1C1=Nc2nc3ccccc3n2C(c2ccccc2)C1 (stereo not given) -68.7%
O=S(=O)(c1ccc2c(c1)OCCO2)N(Cc1ccc(F)cc1)Cc1nnc(-c2cccs2)o1 26.7%
CCCNC(=O)c1c(N)n(-c2cc(OC)cc(OC)c2)c2nc3ccccc3nc12 -6.79%
COc1ccc2cc(C#N)c(NC(C)C)nc2c1 23%
Cc1c(NC(=O)CN2c3cccc4cccc(c34)S2(=O)=O)c(=O)n(-c2ccccc2)n1C 15.5%
COc1ccc(C2CC(=O)c3c(C)nc(N4CCN(c5ccccc5)CC4)nc3C2)cc1 (stereo not given) -8.5%
COc1cc(CC(=O)NCc2ccc3c(c2)OCO3)cc(OC)c1OC 10.7%
O=C(CCCC(=O)N(CC(=O)NC1CCCCC1)Cc1ccc2c(c1)OCO2)Nc1ccccn1 25.3%
CCCOc1ccc(/C(O)=C2/C(=O)C(=O)N(CCCOC)C2c2ccncc2)cc1 (stereo not given) 2.66%
Cc1cc(NC(=O)CCC(=O)N(CCc2ccccc2)C(C(=O)NC2CCCC2)c2ccco2)no1 (stereo not given) 19.1%
CCC(=O)OC1(C#CCOc2ccc(OC)cc2)CCN(C)CC1 16%
CCCS(=O)(=O)N1CCC(C(=O)N2CCCC2)CC1 8.55%
O=C(CS(=O)(=O)Cc1ccccc1)N1CCc2ccccc2C1 -31.5%
